# SMN2 splice enh: increases expression of the SMN2 splice variant; HEK293 SMN2-luciferase splicing reporter, luminescence, 30-36 h; 2.8% of 210,000 active; AID 1458; Potency, µM (doses to about 46.1 µM), hits mostly activators; further: nearly all actives have a fitted effect of over 55% in size
#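 HEK293 cells carry an SMN2 […]–luciferase reporter in which exon 7 inclusion puts luciferase in frame. Cells were plated 10-12 h before compound addition, then incubated 30-36 h at 37C. ONE-Glo luminescence was read; sodium butyrate at 4.5 mM final served as control.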
# ELG1 genotox: induces genotoxicity in HEK293T cells with luciferase-tagged ELG1. HEK293T ELG1-luciferase reporter, luminescence, 16 h. 1.3% of 330,000 active. Potency, µM (series often up to 46 µM), most hits filed as activators. AID 504466; further: nearly all actives have a fitted effect of over 60% in size
#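 Luminescence read-out: rising ELG1-luciferase signal, reflecting elevated ELG1 protein under genetic stress, flags genotoxic compounds. Cells were treated for 16 hr at 37 °C before ONE-Glo detection.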
# KinaseGlo FLuc: blocks Kinase-Glo luciferase, a counter-screen artifact. Potency, µM (doses to about 38.3 µM), most hits filed as inhibitors. 0.28% of 200,000 active. AID 1379. Q27757. Kinase-Glo luciferase, ATP luminescence, 8 min; further: nearly all actives have a fitted effect of over 60% in size
#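 Recombinant Kinase-Glo luciferase, 10 uM ATP (linear range), luciferin; imidazole pH 7.2 / KCl / MgCl2 / Tween / BSA buffer; 8 min RT; luminescence.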
# NPC1 promoter act: NPC1 promoter activation. Huh7 NPC1 promoter luciferase reporter, 24 h. Potency, µM (top dose mostly 9.22 µM), most hits filed as activators. 2.4% of 320,000 active; further: nearly all actives have a fitted effect of over 60% in size
#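 Stably transfected Huh7 (NPC1 promoter→luciferase), 1500 cells/well in Opti-MEM + 10% FBS, 2 h settle, then compound 24 h at 37 °C. Luminescence after 10 min with Amplite reagent.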
# Rab9 promoter act: activates the Rab9 promoter | Huh7 Rab9 promoter-luciferase reporter, luminescence, 24 h | Potency, µM (series often up to 9.22 µM), usual class: activators | 2.8% of 320,000 active; further: nearly all actives have a fitted effect of over 60% in size
#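 Huh7 reporter line, Rab9 promoter upstream of luciferase. Compound exposure 24 h at 37 °C in reduced-serum medium with 10% FBS. Read-out: luminescence.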
# FLuc modulator: counter-screen for miR-21 project: firefly luciferase inhibitors or activators; purified FLuc, Km substrates, luminescence inhibition; 6.9% of 360,000 active; Potency, µM (doses to about 57.5 µM), usual class: inhibitors; AID 588342; P08659; further: nearly all actives have a fitted effect of over 55% in size
# Target sequence (P08659 whole entry, looked up): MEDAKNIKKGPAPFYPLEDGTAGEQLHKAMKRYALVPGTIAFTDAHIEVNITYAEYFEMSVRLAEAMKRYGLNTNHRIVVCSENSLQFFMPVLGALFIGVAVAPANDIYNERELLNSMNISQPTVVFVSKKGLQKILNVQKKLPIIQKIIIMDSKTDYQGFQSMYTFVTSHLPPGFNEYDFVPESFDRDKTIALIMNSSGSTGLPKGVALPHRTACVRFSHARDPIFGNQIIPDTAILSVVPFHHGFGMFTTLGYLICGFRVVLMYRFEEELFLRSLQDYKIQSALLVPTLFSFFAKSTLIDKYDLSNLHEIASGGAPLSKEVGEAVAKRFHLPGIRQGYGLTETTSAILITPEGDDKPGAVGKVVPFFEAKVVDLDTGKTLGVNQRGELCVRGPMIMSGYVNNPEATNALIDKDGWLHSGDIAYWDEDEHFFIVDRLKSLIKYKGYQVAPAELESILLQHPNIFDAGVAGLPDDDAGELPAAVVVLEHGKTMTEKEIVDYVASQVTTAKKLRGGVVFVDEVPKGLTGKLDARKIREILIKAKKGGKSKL
#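 Purified P. pyralis luciferase (10nM final) with 10uM D-luciferin and 10uM ATP (Km levels) in 50mM Tris acetate pH 7.5, 10mM Mg acetate, 0.01% Tween-20, 0.05% BSA; qHTS 6-point titration, ~60 µM downward; luminescence read.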
# Hits are given with their value; n = inactive; u = inconclusive; x = not tested or not shown; [ ] = another dose, or the depositor's remark. Hits are enriched below; roughly 7.5% of the tested compounds scored in any of these assays. The call rests on the fitted dose curve; in most records, active means well fitted curve in the direction sought with a large enough effect; inconclusive means small, poorly fitted or top-dose-only effect, or another doubt; inactive means no such curve, though single readings can be large; an effect the other way counts as inactive or inconclusive.
SMILES,SMN2 splice enh,ELG1 genotox,KinaseGlo FLuc,NPC1 promoter act,Rab9 promoter act,FLuc modulator
Cn1c(O)c(N=NC(=O)c2ccccc2O)c2ccccc21,x,7.3µM,n,3.55µM,u,3.01µM
Cc1ccccc1OCC(=O)N/N=C/C=C/c1ccccc1,n,n,n,n,n,n
Cc1ccc(C)c(N2CCN(C3(c4ccccc4)C(=O)c4ccccc4C3=O)CC2)c1,n,x,x,x,x,n
Cc1cc(Cl)c2oc(C(=O)N3CCN(c4cccc(C)n4)CC3)c(C)c2c1,x,u,x,3.5µM,u,15µM
Cc1nc(SCC(=O)NCCc2ccc(Cl)cc2)nc(C)c1C,n,n,n,n,n,n
O=C(/C=C/C(=O)Oc1ccccc1C(=O)O)Oc1ccccc1C(=O)O,n,x,n,x,x,x
COc1nc2cc(C)ccc2cc1-c1noc(-c2cccnc2)n1,n,n,n,n,n,n
CC1(C2CC2)NC(=O)N(CC(=O)N2CCN(c3ccccc3Cl)CC2)C1=O (stereo unspecified),x,n,x,n,n,n
Cc1cccc2c3nc4ccccc4nc3n(C)c12,x,n,x,1.4µM,4.5µM,2.4µM
CCC=O,n,x,x,x,x,x
c1ccc2cc(-c3cc(-c4cc(-c5ccc6ccccc6c5)on4)no3)ccc2c1,u,x,n[7.66 µM],x,x,x
Cc1ccc(-c2nc(-c3ccncc3)no2)c(Cl)c1,x,0.46µM,x,0.63µM,u,0.48µM
CC1CCN(c2ccc(-c3cccs3)nn2)CC1,x,0.23µM,x,u,1.4µM,0.076µM
CC[C@@]1(C(=O)OC)N[C@H](CN(C)S(=O)(=O)c2ccc(C(F)(F)F)cc2)[C@@H]2C(=O)N(C)C(=O)[C@@H]21,x,n,x,x,x,x
COc1ccc(-c2nc3sc(CCNC(=O)c4cc(Cl)ccc4OC)c(C)n3n2)cc1,x,x,x,x,x,7.6µM
CCOc1ccc(S(=O)(=O)N2CCN(c3cccc(C(F)(F)F)c3)CC2)cc1OCC,n,x,x,x,x,n
CC(C)(C)C(=O)N(Cc1ccc(Cl)cc1)c1cnccn1,x,n,x,n,n,n
Cc1cccc(OCCC(=O)Nc2ccc(C)c(S(=O)(=O)N3CCCCC3)c2)c1,n,n,n,n,n,n
CCCCn1c(O)c(N=Nc2ccccc2O)c2ccccc21,x,n,x,n,n,n
CCc1ccc(NC(=O)c2cc3nc(-c4ccc(C)cc4)cc(C(F)(F)F)n3n2)cc1,n,x,x,x,x,n
O=[N+]([O-])c1ccc(N/N=C/c2ccccc2)c(F)c1,22.4µM,u,n,u,u,10.7µM
O=C(CCl)Oc1ccc2occ(C(=O)c3cccs3)c2c1,n,12µM,n,n,u,24µM
O=C(Nc1cccnc1)c1cc(-c2cccs2)on1,n,n,n,n,u,1.7µM
COc1ccc(Nc2nc(C)cc(C)n2)cc1Cl,x,u,x,u,u,19µM
CSc1nn(Cc2cccc(F)c2)c(N(C(C)=O)C(C)=O)c1S(=O)(=O)c1ccccc1,n,x,x,x,x,n
SMILES,SMN2 splice enh,ELG1 genotox,KinaseGlo FLuc,NPC1 promoter act,Rab9 promoter act,FLuc modulator
O=C(Cn1c(SCC(=O)N2CCc3ccccc3C2)nc2ccccc21)NC1CCCC1,11.2µM,n,n,n,n,n
O=c1cnn(-c2ccccc2)c(-c2ccccc2)c1,n,n,n,n,n,10.7µM
CC(CNC(=O)c1ccc2c(c1)nc1n2CCCCC1)c1ccccc1 (stereo unspecified),x,x,x,x,x,21µM
COc1ccc(-c2noc(CCCC(=O)O)n2)cc1,n,n,n,n,n,11µM
C[C@H](O)C(=O)Nc1c(I)c(C(=O)NC(CO)CO)c(I)c(C(=O)NC(CO)CO)c1I,n,x,n,x,x,x
COc1cc(/C=C2/C(=O)ON=C2c2ccccc2)ccc1O,n,n,n,n,n,19µM
CC(C)C(=O)N1CCN(c2ccc(NC(=O)c3ccc4c(c3)OCCO4)cc2Cl)CC1,n,n,n,n,n,4.3µM
Cc1ccc(C(=O)Oc2cc(-c3ccccc3)no2)cc1,n,n,n,n,n,n
CC1=CC(=C2N=C(c3ccccc3)OC2=O)C=C(C)O1,n,n,n,u,u,u
O=C(NCc1cc2ccccc2[nH]1)C1CCC(=O)N(CCCN2CCCC2=O)C1 (stereo unspecified),x,n,x,n,n,n
COc1ccccc1NC(=O)CSc1nnc(-c2ccc(C)cc2)o1,2.51µM,u,n,1.58µM,1.26µM,n
COc1ccc(Cc2nc3ccc(C(=O)NCCCSC)cc3o2)cc1OC,x,n,x,u,u,17µM
COc1ccc(S(=O)(=O)Nc2cc3c(cc2NCc2ccccc2)n(C)c(=O)n3C)cc1,10µM,x,x,x,x,24µM
COc1cc(NC(=O)c2oc3ccccc3c2C)ccc1NC(=O)c1ccco1,x,n,x,n,u,5.4µM
CCOC(=O)CN(C)C(=O)CCc1nnc(-c2ccc(-c3ccccc3)cc2)o1,x,n,x,n,n,u
Cc1ccc(NC(=O)C2C3CCC(O3)C2C(=O)O)cc1Cl (stereo unspecified),x,n,x,n,n,n
CCOC(=O)c1csc(NC(=O)c2ccc3c(c2)OCCO3)n1,x,n,x,u,u,3.8µM
O=[N+]([O-])c1cc2c(c(CSc3nnnn3-c3ccc(O)cc3)c1)OCOC2,n,n,n,n,n,n
Oc1cccc(-c2nc(-c3cccs3)c(-c3cccs3)[nH]2)c1,n,x,x,x,x,u
COc1ccc(S(=O)(=O)Nc2c(C)n(C)n(-c3ccccc3)c2=O)cc1C(=O)O,x,n,x,n,n,n
CC1CC(C)CN(S(=O)(=O)c2ccc(NC(=O)CN3C(=O)NC(C)(c4ccccc4)C3=O)cc2)C1 (stereo unspecified),x,n,x,n,n,n
COc1cccc(-c2ncc3ccccc3c2COC(=O)c2ccco2)c1,x,n,x,n,n,n
CCc1ccc2c(c1)c1nc(C)sc1n2CC,n,n,n,n,n,19µM
CCCOc1ccc(/C=C/C(=O)N2CCOCC2)cc1,x,u,x,2.51µM,u,15.1µM
O=C(NNc1nc2cc3c(cc2s1)OCCO3)c1ccc(F)cc1,n,n,n,n,n,u
SMILES,SMN2 splice enh,ELG1 genotox,KinaseGlo FLuc,NPC1 promoter act,Rab9 promoter act,FLuc modulator
C/C(=N\NC(=O)c1ccco1)c1ccc(NC(=O)c2ccccc2)cc1,u,n,n,u,u,u
O=C(Nc1ccccc1C(=O)NC1CC1)c1ccccc1,x,n,x,n,n,n
COc1cccc(C(=O)Nc2ccc(C3CC3(Cl)Cl)cc2)c1 (stereo unspecified),12.6µM,u,n,2.24µM,1.12µM,2.69µM
CCn1cc(C(=O)OCc2ccccc2)c(=O)c2ccc(C)nc21,n,n,n,n,n,n
CC1(C)Cc2ccccc2C(N/N=C/c2ccc([N+](=O)[O-])cc2)=N1,n,n,n,n,n,n
CCn1c(SCC(=O)Nc2nncs2)nnc1C(C)NC(=O)c1ccccc1Br (stereo unspecified),x,n,x,n,n,n
COc1cc(/C=C/C(=O)c2c(O)cc(C)oc2=O)cc(OC)c1O,n,n,n,n,n,n

# Bioassay records as filed in PubChem.
